In PubChem BioAssay (NCATS):
Several values for one entry are separate records, joined by “and”; a condition that tells them apart may be missing. Equal entries are not always repeated. Unmarked numbers belong to inactive results. Records with an inconclusive call do not appear. Activity calls are given as the source filed them. Unless noted, calls follow the shape of the dose curve; as a rule, active = well fitted inhibition curve with a large enough effect; inconclusive = small, poorly fitted or top-dose-only effect; inactive = flat fitted curve, though single readings scatter.

Experiments:
[1] = Drug repurposing screens with cells derived from glioblastoma tumor samples (AID 1345199); settings: GBM patient neurospheres viability, ATP luminescence, 48 h; also: nearly all actives have a fitted effect of over 40% in size; also: potency is read from the fitted curve at half-maximal effect; as to activity, negative = cell killing: % is scaled to controls: 0 for no effect and ±100 for the full control effect
How it was run: (§1)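 Primary testing used CD133+ neurospheres from four GBM patients, seven concentrations, 48 h exposure and ATP-based viability; confirmation added three slower-growing patient lines.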

astro = control astrocytes; assay: as above; settings: viability, ATP luminescence, 48 h; series mostly up to 45.9 µM
How it was run: as §1

[2] = qHTS assay for small molecule activators of the human pregnane X receptor (PXR) signaling pathway (AID 720659; call rule not given here; also: 0% is about no effect); settings: DPX-2 HepG2 CYP3A4-luciferase, 24 h; series mostly up to 92.3 µM
[3] = molecular target: Nuclear receptor subfamily 1 group I member 2 (Rattus norvegicus) (UniProt Q9R1A7); assay: qHTS assay for small molecule activators of the rat pregnane X receptor (rPXR) signaling pathway (AID 651751; call rule not given here; also: 0% is about no effect); settings: rPXR reporter cells, luciferase (One-Glo), 24 h
Chain of Nuclear receptor subfamily 1 group I member 2 (Rattus norvegicus) (Q9R1A7 whole entry, looked up): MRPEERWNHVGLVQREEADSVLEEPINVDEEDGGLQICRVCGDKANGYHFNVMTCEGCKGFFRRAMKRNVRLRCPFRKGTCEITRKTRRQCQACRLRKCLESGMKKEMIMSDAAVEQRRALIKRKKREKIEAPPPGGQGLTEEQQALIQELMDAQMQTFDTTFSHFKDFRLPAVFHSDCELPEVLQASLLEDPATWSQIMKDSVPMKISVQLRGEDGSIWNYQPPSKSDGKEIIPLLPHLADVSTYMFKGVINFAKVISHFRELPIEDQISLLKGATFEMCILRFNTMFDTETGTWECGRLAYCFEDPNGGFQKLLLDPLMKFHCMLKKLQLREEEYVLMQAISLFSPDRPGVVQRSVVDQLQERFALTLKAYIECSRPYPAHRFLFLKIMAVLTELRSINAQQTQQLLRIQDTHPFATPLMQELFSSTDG

[4] = at 45.9 µM (top of the series), tumour line B
[5] = at 45.9 µM (top of the series), tumour line D
[6] = at 46 µM (top of the series), tumour line A
[7] = at 46.1 µM (top of the series), tumour line C
[8] = at 20 µM (top of the series), tumour line C
[9] = at 21.2 µM (top of the series), tumour line B
[10] = at 21.2 µM (top of the series), tumour line D

## Nc1ncnc2c1ncn2[C@@H]1O[C@H](COP(=O)(O)OP(=O)(O)OP(=O)(O)O)[C@@H](O)[C@H]1O
[1]; [4]
  activity, negative = cell killing: 15.4%
[1]; [5]
  activity, negative = cell killing: -9.21%
[1]; [6]
  activity, negative = cell killing: -1.48%
[1]; [7]
  activity, negative = cell killing: 38.9%
astro
  Potency: inactive

## CC1=C(/C=C/C(C)=C/C=C/C(C)=C/C=C/C=C(C)/C=C/C=C(C)/C=C/C2=C(C)C(=O)CCC2(C)C)C(C)(C)CCC1=O
[1]; [4]
  activity, negative = cell killing: -0.298%
[1]; [5]
  activity, negative = cell killing: 9.62%
[1]; [7]
  activity, negative = cell killing: -24.8%
astro
  Potency: inactive

## CCOC(C)=O
[1]; [4]
  activity, negative = cell killing: -6.99%
[1]; [5]
  activity, negative = cell killing: -8.33%
[1]; [6]
  activity, negative = cell killing: -18.3%
[1]; [7]
  activity, negative = cell killing: 2.8%
astro
  Potency: inactive
[2]
  outcome: inactive

## CC(C)(C)C(=O)OCOC(=O)[C@@H]1N2C(=O)[C@@H](N=CN3CCCCCC3)[C@H]2SC1(C)C
[1]; [8]
  activity, negative = cell killing: -7.48%
[1]; [9]
  activity, negative = cell killing: -4.41%
[1]; [10]
  activity, negative = cell killing: 17.4%
[1]; at 21.3 µM (top of the series), tumour line A
  activity, negative = cell killing: -13.2%
astro
  Potency: inactive

## CCCCCCCCCCCCCCCCCCOP(=O)([O-])OC1CC[N+](C)(C)CC1
[1]; [8]
  activity, negative = cell killing: -12.3%
[1]; [9]
  activity, negative = cell killing: -9.9%
[1]; [10]
  activity, negative = cell killing: -6.99%
astro
  Potency: inactive

## CCCCCCCCCCCCCC[n+]1ccc(C)cc1
astro
  Potency: 3.16 µM (active)

## CC[C@@H](C(=O)[C@@H](C)[C@@H](O)[C@H](C)CCc1ccc(C)c(O)c1C(=O)O)[C@H]1O[C@](CC)([C@H]2CC[C@](O)(CC)[C@H](C)O2)C[C@@H]1C
astro
  Potency: 7.08 µM (active)

## CO/N=C(\C(=O)N[C@@H]1C(=O)N2C(C(=O)O)=C(CSc3cnns3)CS[C@H]12)c1csc(N)n1
[1]; [4]
  activity, negative = cell killing: -0.235%
[1]; [5]
  activity, negative = cell killing: 11.9%
astro
  Potency: inactive

## CC(C)=O
[1]; [4]
  activity, negative = cell killing: -1.76%
[1]; [5]
  activity, negative = cell killing: -10.6%
[1]; [7]
  activity, negative = cell killing: -8.82%
astro
  Potency: inactive
[3]
  max response: 2.78%
[2]
  outcome: inactive

## CC[C@@H](C(=O)O)[C@@H]1O[C@@H]([C@@H](C)[C@H](O)[C@H](C)C(=O)[C@H](CC)[C@H]2O[C@]3(C=C[C@@H](O)[C@]4(CC[C@@](C)([C@H]5CC[C@](O)(CC)[C@H](C)O5)O4)O3)[C@H](C)C[C@@H]2C)[C@@H](C)C[C@@H]1C
astro
  Potency: 0.794 µM (active)

## CCCCC/C=C\C/C=C\CCCCCCCC(=O)O
[1]; [4]
  activity, negative = cell killing: -6.32%
[1]; [5]
  activity, negative = cell killing: -10.3%
[1]; [7]
  activity, negative = cell killing: 11.8%
astro
  Potency: inactive
[3]
  max response: 6.19% and -3.59%
[2]
  outcome: inactive

## CCNC(=O)[C@@H]1CCCN1C(=O)[C@H](CCCN=C(N)N)NC(=O)[C@H](CC(C)C)NC(=O)[C@@H](Cc1c[nH]c2ccccc12)NC(=O)[C@H](Cc1ccc(O)cc1)NC(=O)[C@H](CO)NC(=O)[C@H](Cc1c[nH]c2ccccc12)NC(=O)[C@H](Cc1cnc[nH]1)NC(=O)[C@@H]1CCC(=O)N1
astro
  Potency: 8.91 µM (active)

## COc1ccc(CCNC[C@H](O)c2ccc(O)cc2)cc1OC
[1]; [4]
  activity, negative = cell killing: -3.8%
[1]; [5]
  activity, negative = cell killing: -0.958%
[1]; [7]
  activity, negative = cell killing: -0.44%
astro
  Potency: inactive

## CCCCC(CC)COC(=O)CC(C(=O)OCC(CC)CCCC)S(=O)(=O)O (configuration not stated)
[1]; [4]
  activity, negative = cell killing: 1.3%
[1]; [6]
  activity, negative = cell killing: -17.3% and -22.7%
[1]; [7]
  activity, negative = cell killing: -38.9%
astro
  Potency: inactive
[3]
  max response: 6.97%

## CC(C)(C)NC(=O)[C@@H]1C[C@@H]2CCCC[C@@H]2CN1C[C@@H](O)[C@H](Cc1ccccc1)NC(=O)[C@H](CC(N)=O)NC(=O)c1ccc2ccccc2n1
[1]; [7]
  activity, negative = cell killing: 7.54%
[1]; tumour line A
  Potency: 4.47 µM (active)
astro
  Potency: inactive

## CCCCCCOc1ccc(C(=N)N(CCCC)CCCC)c2ccccc12
astro
  Potency: 17.8 µM (active)

## O=C1C(=O)c2ncccc2-c2cccnc21
astro
  Potency: 0.562 µM (active)

## CO[C@H]1C[C@@H]2CC[C@@H](C)[C@@](O)(O2)C(=O)C(=O)N2CCCC[C@H]2C(=O)O[C@H]([C@H](C)C[C@@H]2CC[C@@H](OCCO)[C@H](OC)C2)CC(=O)[C@H](C)/C=C(\C)[C@@H](O)[C@@H](OC)C(=O)[C@H](C)C[C@H](C)/C=C/C=C/C=C/1C
astro
  Potency: 25.1 µM (active)

## CCOc1ccc(N=Nc2ccc(N)cc2N)cc1
astro
  Potency: 2.51 µM (active)

## CNc1cc(OC)c(C(=O)N[C@H]2CCN(Cc3ccccc3)[C@H]2C)cc1Cl
[1]; [4]
  activity, negative = cell killing: -17.5%
[1]; tumour line A
  Potency: 7.08 µM (active)
[1]; tumour line D
  Potency: 20 µM (active)
astro
  Potency: inactive

## CC[N+](CC)(CC)CCC(O)(c1ccccc1)C1CCCCC1 (configuration not stated)
[1]; [8]
  activity, negative = cell killing: 3.9%
[1]; [9]
  activity, negative = cell killing: -4.74%
[1]; [10]
  activity, negative = cell killing: 0.449%
astro
  Potency: inactive
